Broadly, the inhibition is the change of the read-out against control, counted positive when it falls.

Each structure is given as a SMILES string. The whole screen tested about 320,000 compounds, of which about 2,100 (0.66%) were called active. This is one part of a sample in which actives are shown more often than they occur.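 How the source made its calls: active means inhibition above the mean inhibition of all tested compounds plus 3 SD, set per campaign (cut at about 40% in these data); inactive means the rest.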

The target in this assay is Induced myeloid leukemia cell differentiation protein Mcl-1 (Homo sapiens) (UniProt Q07820). As to the kind of experiment: inhibitors of MCL1 binding to BIM-BH3, primary screen, biochemical, fluorescence polarization (AID 2057).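 Further: 0% = DMSO wells and 100% = unlabeled Bim-BH3 peptide control; higher means more loss of mP so more displacement of Bim peptide.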 The conditions noted are these: GST-MCL1 / FITC-Bim-BH3 fluorescence polarization; at 10.9 µM; stronger effect = higher value. (In fluorescence polarisation assays a small probe gives low polarisation when free and higher when bound to something large.)
Induced myeloid leukemia cell differentiation protein Mcl-1 (Homo sapiens), sequence (Q07820 whole entry, looked up): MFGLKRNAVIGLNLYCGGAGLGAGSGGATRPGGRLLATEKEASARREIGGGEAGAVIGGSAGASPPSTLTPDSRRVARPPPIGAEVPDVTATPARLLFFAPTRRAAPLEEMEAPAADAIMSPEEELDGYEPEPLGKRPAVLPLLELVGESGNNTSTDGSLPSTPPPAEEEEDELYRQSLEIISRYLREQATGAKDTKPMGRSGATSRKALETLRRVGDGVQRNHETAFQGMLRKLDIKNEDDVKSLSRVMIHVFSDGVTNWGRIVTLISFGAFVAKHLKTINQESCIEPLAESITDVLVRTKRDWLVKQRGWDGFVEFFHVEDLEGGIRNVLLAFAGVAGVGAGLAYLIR
Turning to `Cc1ccc(S(=O)(=O)Nc2nc3ccccc3nc2N2CCc3ccccc3C2)cc1`, the inhibition is 12.7% (inactive). Turning to `COC(=O)c1sc(C(F)(F)F)c(-c2ccccc2)c1S(=O)(=O)N(C)C`, the inhibition was 4.01% (inactive). In the case of `O=C(NCCc1ccccc1)C1CC1`, the inhibition is 3.41% (inactive).

On to `c1ccc2c(c1)CSc1sccc1C2=C1CCNCC1`, for which the inhibition was 8.84% (inactive). Consider `O=C(OCC(=O)N1CCOCC1)c1ccc2ccccc2c1`, for which the inhibition was -1.12% (inactive). Take `O=C(CNC(=O)c1ccc(F)cc1)c1ccccc1`: the inhibition is -5.56% (inactive).

With `Nc1cccc2c1C(=O)N(Cc1nnc(-c3ccccc3Br)o1)C2=O`, the inhibition was 54.3% (active). On to `O=c1c2ccccc2oc2nc(C3CCCCC3)n(Cc3ccco3)c(=O)c12`, for which the inhibition is 2.28% (inactive). Take `COc1ccc(OC)c(C(C)NC(=S)Nc2ccc(S(=O)(=O)Nc3ncccn3)cc2)c1` (stereo not drawn): the inhibition is 5.87% (inactive).

On to `Cc1ccc(S(=O)(=O)N2CC(C)N(S(C)(=O)=O)C2)cc1` (stereo not drawn), for which the inhibition is 7.35% (inactive). For the molecule `CC(=O)Nc1cccc(C(=O)OCC(=O)c2ccc3c(c2)OCO3)c1`, the inhibition is 0.4% (inactive). Under `Cc1cc(-c2csc(N)n2)c(C)n1Cc1ccccc1` stands 6.96% (inactive). Under `Cc1[nH]c2ccccc2c1CCN(Cc1cccs1)C(=S)NC(C)(C)C` stands 7.74% (inactive); under `O=C(C[n+]1cc(Br)cc2ccccc21)c1ccc(F)cc1`, 63.3% (active); under `Cc1ccc2nnn(Cc3cccc(C(C)(C)C)c3O)c2c1`, -0.36% (inactive). Under `Cc1cccc(-c2nc(Nc3ccc(O)cc3)c3ccccc3n2)c1` stands 3.74% (inactive).

On to `CCNc1nc(N)nc(-c2cc(Cl)ccc2OC)n1`, for which the inhibition is -1.8% (inactive). Turning to `CCN(CC)CCNC(=O)c1sc2ncn(CC(=O)Nc3ccc(C)c(Cl)c3)c(=O)c2c1C`, the inhibition was -4.53% (inactive). As to `CCC(C)CN1CCC(CO)(Cc2ccccc2Cl)CC1` (stereo not drawn), the inhibition was 0.34% (inactive). As for `O=C(COC(=O)c1ccccc1C(=O)N1CCN(c2ccccc2)CC1)NCc1ccccc1`, the inhibition was 51.8% (active). With `CCOc1ccc2nc(N3CCCN(C(=O)Nc4ccccc4C)CC3)c(C#N)cc2c1`, the inhibition was 48.6% (active). The figure for `CC(OC(=O)c1ccc2noc(-c3ccccc3)c2c1)C(N)=O` (stereo not drawn) is -8.19% (inactive). With `CC(C)(C)c1ccc(/C=C2\Oc3c(ccc(O)c3CN3CCN(CCO)CC3)C2=O)cc1`, the inhibition is 49.7% (active).

In the case of `Cc1ccc(C(=O)NC2CCCC(C)C2C)cc1S(=O)(=O)N1CCCCC1` (stereo not drawn), the inhibition was -1.76% (inactive). Under `Cc1nn(C(=O)c2ccoc2C)c(N)c1-c1ccccc1` stands 193% (active); under `C#CCOCCOCCOCCNc1nc(N2CCN(C(=O)CCCCCCCCCCNC(=O)[C@H](CCCCN)n3cc(C)nn3)CC2)nc(N2CCN(C(=O)CCCCCCCCCCNC(=O)[C@H](CO)n3cc(CCCSC)nn3)CC2)n1`, 14.4% (inactive).

In the case of `Cc1coc2c(O)cc3c(c12)OC1(N2CCCCC2)C(=O)NCCCC31` (stereo not drawn), the inhibition is 48.6% (active). The figure for `CCN(CC(=O)Nc1ccccc1C(F)(F)F)C(=O)CSCc1c(C)noc1C` is -5.73% (inactive).

On to `O=c1[nH]c(N2CCOCC2)nc2ccccc12`, for which the inhibition was 2.38% (inactive).

Take `N/C(=N\S(=O)(=O)c1cc(C(F)(F)F)cc(C(F)(F)F)c1)c1cccs1`: the inhibition was 5.69% (inactive). The figure for `Cc1nn(C)c(Oc2ccccc2)c1CCNS(=O)(=O)c1ccc(F)cc1` is 2.92% (inactive); for `COC(=O)C[n+]1cccc2ccccc21` it is 195% (active). In the case of `CCCC1=Nc2cc(C(=O)NCc3ccco3)ccc2Sc2ccccc21`, the inhibition is -1.97% (inactive). Take `COc1ccc(-c2nc(CS(=O)CC(=O)NCc3ccccc3)c(C)o2)cc1OC` (stereo not drawn): the inhibition is 9.71% (inactive). For the molecule `CC[C@@H](C)[C@H](NC(=O)CCc1c(C)c2cc3c4c(oc3c(C)c2oc1=O)CCCC4)C(=O)O`, the inhibition was 8.32% (inactive).

As to `O=C(COC(=O)c1ncc(Cl)c(Cl)c1Cl)NC1CCS(=O)(=O)C1` (stereo not drawn), the inhibition was -1.74% (inactive). For `O=C(COC(=O)/C=C/c1ccc(OC(F)F)cc1)NC1CCCCC1`, the inhibition was -2.99% (inactive).

Take `CN1C(=O)/C(=C\c2cc(Br)cs2)c2ccccc21`: the inhibition was -0.58% (inactive). `Cc1ccc(NS(=O)(=O)c2ccc(F)cc2)nc1`: the inhibition is 1.22% (inactive).

In the case of `Cc1cc(/C=C2\SC(=Nc3ccc(N4CCOCC4)cc3)N(C)C2=O)c(C)n1-c1cccnc1`, the inhibition was -2.16% (inactive). On to `COC(=O)c1sc(=S)n(-c2ccc(Cl)cc2)c1C`, for which the inhibition is 1.56% (inactive).

Take `CCCOc1ccc(C2c3c(oc4cc(C)c(C)cc4c3=O)C(=O)N2CCCN2CCOCC2)cc1` (stereo not drawn): the inhibition is 14.2% (inactive).

On to `CC1(NC(=O)CCS(=O)(=O)c2ccc(Cl)cc2)CCS(=O)(=O)C1` (stereo not drawn), for which the inhibition was -1.26% (inactive). On to `C=CCc1ccccc1OCC(=O)N/N=C/c1ccccc1OCC`, for which the inhibition was -1.1% (inactive). In the case of `NS(=O)(=O)c1ccc(N=Nc2c(O)[nH]c3ccc(Br)cc23)cc1`, the inhibition was 44.2% (active).

For the molecule `Cc1ccc(NC(=O)c2cc(-c3ccc(C)o3)nc3ccccc23)nc1`, the inhibition was 56.2% (active). On to `COC(=O)c1ccc(SCc2ccccc2)nc1`, for which the inhibition was 11.2% (inactive).

Take `CCOC(=O)c1ccc[n+](CC(=O)Nc2ccccc2OC(F)F)c1`: the inhibition is -5.72% (inactive). Turning to `Cc1ccc(NC(=S)NC(=O)c2ccc(-c3ccccc3)cc2)cc1`, the inhibition is 4.74% (inactive). For `COc1ccc(NC(=O)C2=CC(c3ccc(OC)c(OC)c3)=NS(=O)(=O)N2C)cc1`, the inhibition was -1.75% (inactive).

As for `CSc1ccccc1C(=O)OCC(=O)N1CCN(C(C)=O)CC1`, the inhibition is 1.83% (inactive). `O=C(COC(=O)c1ncc(Cl)c(Cl)c1Cl)NNC(=O)c1ccccc1`: the inhibition is 5.89% (inactive). For `COc1cc2c(cc1OC)C(=O)NCC(C)(C)O2`, the inhibition is 5.06% (inactive).

With `COc1ccc(C2=CC(c3cccc(OC)c3)n3nnnc3N2)cc1` (stereo not drawn), the inhibition was 37.5% (inactive). Under `O=C(CCS(=O)(=O)c1ccc(Br)cc1)NCCc1ccc(Cl)cc1` stands -2.54% (inactive). In the case of `Cc1cccn2c(=O)c3cc(C(=O)NCC4CCCO4)c(=N)n(Cc4ccc(F)cc4)c3nc12` (stereo not drawn), the inhibition was -4.4% (inactive).

On to `CC1CCCN(C(=O)c2cc(-c3ccco3)nc3ccccc23)C1` (stereo not drawn), for which the inhibition was 7.17% (inactive). Consider `CCC(=O)c1cc(F)ccc1OCC(=O)Nc1ccc2c(c1)OCCO2`, for which the inhibition is -2.34% (inactive). Take `Cc1cccn2c(=O)c3cc(C#N)c(=NC(=O)c4cccnc4)n(CC4CCCO4)c3nc12` (stereo not drawn): the inhibition is 44.1% (active).

On to `CCCC(C(=O)OCCN(CC)CC)(c1ccccc1)c1ccccc1`, for which the inhibition was -3.08% (inactive). Turning to `CCCN1CC=C2C(C#N)=C(N)C(C#N)(C#N)C(c3cc(OC)ccc3OC)C2C1` (stereo not drawn), the inhibition was 68.3% (active). For `CN(CC(=O)NC1CCN(Cc2ccccc2)CC1)S(=O)(=O)c1ccc(Cl)s1`, the inhibition was 3.17% (inactive). `Cc1cc(NC(=O)CSc2nc3c(cc2C#N)CCCCC3)no1`: the inhibition was 2.25% (inactive). For the molecule `CCCCC(NC(=O)c1cccc(Br)c1)C(=O)O` (stereo not drawn), the inhibition was -0.19% (inactive). For the molecule `CC1(C)CC(=O)C2=C(C1)NCN(CCCN1CCOCC1)C2`, the inhibition is -0.98% (inactive).

With `CC1CCN(C(=O)c2ccccc2NC(=O)Cc2ccccc2)CC1`, the inhibition was 2.82% (inactive).

With `COC(=O)c1ccccc1NC(=O)CSc1nc2c(c(=O)[nH]1)CCC2`, the inhibition is 0.89% (inactive). The figure for `Cc1ccc(C(=O)N/N=C/c2cccc3ccccc23)cn1` is -3.5% (inactive); for `CCCSc1ncccc1C(=O)O` it is -3.51% (inactive); for `O=S(=O)([N-]c1nc2ccccc2nc1-[n+]1ccc(Cc2ccccc2)cc1)c1ccc(Br)s1` it is 87.1% (active). Turning to `CCc1ccc(-c2cc(C)no2)cc1S(=O)(=O)NCCc1ccc(S(N)(=O)=O)cc1`, the inhibition was 7.69% (inactive). Under `O=C1Nc2ccccc2/C1=C/c1ccnc2ccccc12` stands 4.28% (inactive). In the case of `CSc1ccccc1-c1nnc(-c2ccc(Cl)cc2)o1`, the inhibition is -2.22% (inactive). As for `Cc1csc(NC(=O)CSc2nc(=O)n(CCCN(C)C)c3c2CCC3)n1`, the inhibition is -0.83% (inactive).

`CCOC(=O)c1cc(C#N)c(N2CCCCC2)nc1-c1ccccc1`: the inhibition was 2.02% (inactive). With `O=C(CNC(=O)c1ccccc1F)c1ccc(Br)cc1`, the inhibition is -5.03% (inactive). As for `O=C(CCn1c(SCC(=O)c2ccccc2)nc2ccccc2c1=O)NCc1ccc(F)cc1`, the inhibition was 41.6% (active).

Consider `Cn1ccs/c1=N\S(=O)(=O)c1ccc(C(C)(C)C)cc1`, for which the inhibition was 5.09% (inactive). For `O=C(COC(=O)Cn1cnc2ccccc21)Nc1cccc2c1C(=O)c1ccccc1C2=O`, the inhibition is 155% (active). The figure for `CCOc1ccc(NC(=O)CN(C)C(=O)Cn2c(=O)cnc3ccccc32)cc1OCC` is 3.26% (inactive); for `CCOC(=O)c1ccccc1CN1C(=O)c2ccccc2S1(=O)=O` it is 3.41% (inactive). With `COC(=O)c1ccc2c(c1)S(=O)(=O)NC(=NCCCN1CCOCC1)S2`, the inhibition is -0.08% (inactive). Take `NC1=NC2(CCCCC2)N(c2ccc(F)cc2F)C(N)=N1`: the inhibition is 10.2% (inactive).

With `COC1=C(N2CCOCC2)C(=O)c2ccccc2C1=O`, the inhibition is 6.69% (inactive). With `Cc1cc(Cl)ccc1NNC(=O)c1snnc1C`, the inhibition is 6.52% (inactive). Regarding `CCN1CC=C2C(C#N)=C(N)C(C#N)(C#N)[C@H](c3ccoc3)[C@H]2C1`, the inhibition is 171% (active). With `CCOc1cc(NC(=S)NCCCOC)c(OCC)cc1NC(=O)c1ccco1`, the inhibition was 9.31% (inactive). On to `CC(CC(=O)N1CCN(c2ccccc2)CC1)S(=O)(=O)c1ccc2c(c1)NC(=O)CS2` (stereo not drawn), for which the inhibition was -2.69% (inactive). Take `CCSc1nc2sc3c(c2c(=O)[nH]1)CC(C)(C)OC3`: the inhibition is 7.1% (inactive).

With `CCC(C)(C)NC(=O)c1cc([N+](=O)[O-])ccc1N1CCCCC1`, the inhibition is -1.47% (inactive). Consider `COC(=O)C(C)Sc1ccc2nnc(-c3cccc(F)c3)n2n1` (stereo not drawn), for which the inhibition is -5.54% (inactive).

As to `COCc1cc(=O)n2[nH]c(C)c(-c3ccccc3)c2n1`, the inhibition was 10.3% (inactive). `CC(=O)N1CCC(C(=O)OCc2ccc(Cl)cc2)(c2ccccc2)CC1`: the inhibition is 7.68% (inactive).
